Results taken from PubChem BioAssay (NCATS).
Records with an inconclusive call do not appear. Unmarked numbers belong to inactive results. Activity calls are given as the source filed them. Calls come from the whole dose curve; tested in HEK293 reporter line.

Assay: qHTS for Inhibitors of the Functional Ribonucleoprotein Complex (vRNP) of Lassa (LASV) Arenavirus: Viability assay - alamar blue signal for LASV Primary Screen (AID 1347083); note: nearly all actives have a fitted effect of over 80% in size
Settings: cell viability, alamar blue fluorescence (LASV minigenome counter-screen); series mostly up to 57.5 µM; activity change, negative = reduced viability: at the top concentration
% is set by controls: 0 for no effect and ±100 for the full control effect; potency is the fitted concentration of half-maximal effect.

Row | Compound | activity change, negative = reduced viability | Potency
1 | Cc1cnc(C)c(C)n1 | 16% [at 115 µM] | 
2 | C=C1CC[C@H](O)C/C1=C/C=C1\CCC[C@]2(C)[C@@H]([C@H](C)CCC(O)C(C)(C)O)CC[C@@H]12 (stereo not given in full) | 13.2% | 
3 | Cc1ccc(-c2ccccc2)cc1 | 18.1% [at 115 µM] | 
4 | C=C(C)[C@@H]1CCC2=CCC[C@@H](C)[C@]2(C)C1 | -0.0554% [at 115 µM] | 
5 | CC(=O)O[C@H](COc1c2ccoc2cc2oc(=O)ccc12)C(C)(C)O | -1.2% | 
6 | C/C=C(\C)C(=O)O[C@@H]([C@H](O)c1cc2ccc(=O)oc2cc1OC)C(C)(C)O | 0.273% | 
7 | C[C@]12O[C@H](C[C@@]1(O)C(=O)O)n1c3ccccc3c3c4c(c5c6ccccc6n2c5c31)CNC4=O | -37.8% [at 5.82 µM] | 
8 | C[C@@H]1C(=O)CC2C(C)(C)CCC[C@]2(C)[C@@]1(O)CCc1ccoc1 (stereo not given in full) | 5.47% | 
9 | COc1cc2c3c(c1OC)-c1cc(O)ccc1CC3NCC2 (stereo not given) | 1.87% | 
10 | C/C=C/c1ccc2oc(-c3ccc(O)cc3)c(C)c2c1 | 0.965% | 
11 | COc1cc2ccc(=O)oc2cc1O | 10.9% | 
12 | CC/C=C\CC1=C(C)CCC1=O | -21.5% [at 115 µM] | 
13 | C=CCc1ccc(O)c(-c2cc(CC=C)ccc2O)c1 | 18.2% | 
14 | COc1cc2c(cc1OC)[C@@H]1Cc3cc4c(cc3[C@H](C2)N1C)OCO4 | -3.54% | 
15 | CO[C@H]1[C@@H](OC)CC(OC2OC(CO)C(O)C(O)C2O)/C(=C\C#N)[C@@H]1O (stereo not given in full) | 0.39% | 
16 | CCCCC/C=C\C/C=C\C/C=C\C=C\C(O)CCCC(=O)O (stereo not given) | 7.65% [at 0.757 µM] | 
17 | CC12CCC(=O)C=C1CCC1C2C(O)CC2(C)C(O)CCC12 (stereo not given) | 3.49% | 
18 | CC1CCC(=O)O1 (stereo not given) | 11.1% [at 115 µM] | 
19 | CC(C)CCC[C@@H](C)[C@@H]1CC[C@H]2C3=CC=C4CC(O)CC[C@]4(C)[C@H]3CC[C@@]21C (stereo not given in full) | 24.7% | 
20 | O=C1CCCCCCCCCCCCCCO1 | 11.4% [at 115 µM] | 

Row | Compound | activity change, negative = reduced viability | Potency
21 | CC(C)(O)c1ccc2c(c1)CCC1C(C)(C(=O)O)CCCC21C (stereo not given) | -17.5% | 
22 | Cc1c(O)ccoc1=O | 7.94% | 
23 | COc1ccc(-c2cnc(-c3cccnc3)o2)cc1 | -20.8% | 
24 | O=C(O)CCCCCCCCCC(=O)O | 22.1% [at 115 µM] | 
25 | CC(=O)OCC=C(C)C | 3.69% | 
26 | COC(=O)c1ccccc1-n1c(C)nc2ccccc2c1=O | 1.01% | 
27 | CN1c2c(nc(N)[nH]c2=O)NCC1CNc1ccc(C(=O)NC(CCC(=O)O)C(=O)O)cc1 (stereo not given) | 6.21% | 
28 | CC1=CCC(C(C)C)=CC1 | 13.5% [at 115 µM] | 
29 | C=O | -0.529% [at 115 µM] | 
30 | COC(=O)c1ccc(=O)c2nc3/c(=C/O)c(O)cc(=O)c3[nH]c12 | 11.8% | 
31 | Cc1nc2sccn2c(=O)c1CCN1CCC(=C(c2ccccc2)c2ccc(F)cc2)CC1 | 5.58% | 
32 | COc1cc(C(=O)O[C@@H]2CC3CC[C@]2(C)C3(C)C)ccc1O | 19.9% | 
33 | c1ccc(-c2ccncc2)cc1 | 0.127% | 
34 | C=CCCC[C@@H]1OC(=O)CNC(=O)C([C@@H](C)CC)NC(=O)[C@@H]2CCCN2C(=O)C([C@@H](C)CC)OC(=O)[C@H](Cc2ccccc2)N(C)C(=O)[C@H](C(C)C)NC(=O)C1(C)C (stereo not given in full) | 5.37% | 
35 | CO[C@H]1[C@@H]2C=CO[C@@H](O[C@H]3O[C@@H](CO)[C@H](O)[C@@H](O)[C@@H]3O)[C@@H]2[C@@]2(CO)O[C@@H]12 | 13.8% | 
36 | CC1CC2CCCC(O)=C2C(=O)O1 (stereo not given) | 4.66% | 
37 | C[C@H](NCc1ccc2c(c1)nc(NC(=O)c1ccc(-c3cn[nH]c3)s1)n2CCc1ccccc1)C(C)(C)C |  | 6.11 µM (active)
38 | CC(=O)OC[C@H]1O[C@@H](Oc2cc(O)cc3oc(-c4ccc(O)cc4)cc(=O)c23)[C@H](O[C@@H]2O[C@@H](C)[C@H](O)[C@@H](O)[C@H]2O)[C@@H](O)[C@@H]1O | 13.3% | 
39 | CCCCCCCC/C=C/CCCOC(C)=O | 11.6% [at 115 µM] | 
40 | COc1ccc(C2OCC3(O)C(c4ccc(OC)c(OC)c4)OCC23)cc1OC (stereo not given) | 1.55% | 
